Inconclusive results are not listed. Activity calls are given as the source filed them. Calls follow the shape of the dose curve; as a rule, active = well fitted inhibition curve with a large enough effect; inconclusive = small, poorly fitted or top-dose-only effect; inactive = flat fitted curve, though single readings scatter.
The compounds below were run against Lysine-specific demethylase 5B (Homo sapiens) (UniProt Q9UGL1) (assay: Optimization screen for KDM5B Histone Demethylases FDH coupled qHTS against the LOPAC library (AID 1347166)). Conditions: KDM5B demethylation, FDH-coupled NADH fluorescence (FDH is formaldehyde dehydrogenase); series mostly up to 57.5 µM.
Lysine-specific demethylase 5B (Homo sapiens), sequence (Q9UGL1 whole entry, looked up): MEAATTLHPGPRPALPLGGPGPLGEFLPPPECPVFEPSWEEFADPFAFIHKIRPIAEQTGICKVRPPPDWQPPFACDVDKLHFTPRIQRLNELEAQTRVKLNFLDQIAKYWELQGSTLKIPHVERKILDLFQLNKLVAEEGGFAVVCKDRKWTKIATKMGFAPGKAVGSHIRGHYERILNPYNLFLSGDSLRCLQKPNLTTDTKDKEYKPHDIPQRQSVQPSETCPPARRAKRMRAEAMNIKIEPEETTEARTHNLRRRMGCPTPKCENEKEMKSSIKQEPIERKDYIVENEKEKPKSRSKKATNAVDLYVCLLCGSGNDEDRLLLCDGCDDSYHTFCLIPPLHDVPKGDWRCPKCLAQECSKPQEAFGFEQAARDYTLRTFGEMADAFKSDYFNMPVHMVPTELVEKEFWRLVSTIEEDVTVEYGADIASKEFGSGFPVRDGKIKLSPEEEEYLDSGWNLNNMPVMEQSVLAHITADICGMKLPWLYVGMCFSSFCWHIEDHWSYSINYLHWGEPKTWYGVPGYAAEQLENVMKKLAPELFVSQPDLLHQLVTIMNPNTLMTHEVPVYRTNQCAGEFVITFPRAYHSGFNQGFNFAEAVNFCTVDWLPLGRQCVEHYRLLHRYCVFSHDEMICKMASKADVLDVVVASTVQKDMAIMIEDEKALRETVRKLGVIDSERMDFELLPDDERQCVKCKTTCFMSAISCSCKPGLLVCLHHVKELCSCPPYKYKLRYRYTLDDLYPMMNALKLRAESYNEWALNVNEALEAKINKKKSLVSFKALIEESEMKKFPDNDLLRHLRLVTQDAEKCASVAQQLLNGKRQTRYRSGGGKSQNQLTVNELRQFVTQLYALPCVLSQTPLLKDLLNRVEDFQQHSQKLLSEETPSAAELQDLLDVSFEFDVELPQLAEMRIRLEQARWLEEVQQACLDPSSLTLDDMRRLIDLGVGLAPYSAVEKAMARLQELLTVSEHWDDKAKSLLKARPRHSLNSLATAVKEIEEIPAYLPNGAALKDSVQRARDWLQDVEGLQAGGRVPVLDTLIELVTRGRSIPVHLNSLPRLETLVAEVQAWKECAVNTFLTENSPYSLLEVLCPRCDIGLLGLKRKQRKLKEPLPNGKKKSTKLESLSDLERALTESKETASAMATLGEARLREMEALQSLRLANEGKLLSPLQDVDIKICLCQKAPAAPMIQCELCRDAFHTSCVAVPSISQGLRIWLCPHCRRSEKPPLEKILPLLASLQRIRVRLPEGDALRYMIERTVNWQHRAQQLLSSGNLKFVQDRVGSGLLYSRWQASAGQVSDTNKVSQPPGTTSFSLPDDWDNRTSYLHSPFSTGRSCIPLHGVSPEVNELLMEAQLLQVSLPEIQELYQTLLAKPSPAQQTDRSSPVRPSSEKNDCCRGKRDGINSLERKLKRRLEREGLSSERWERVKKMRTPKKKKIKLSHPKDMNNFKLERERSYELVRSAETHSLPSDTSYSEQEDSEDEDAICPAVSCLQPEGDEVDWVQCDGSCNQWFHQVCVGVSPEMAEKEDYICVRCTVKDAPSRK
Text: Assay Submitter (PI): Qin Yan, Ph.D. (Yale University) and Xiaodong Cheng, Ph.D. (MD Anderson)
This project was funded as part of the NCI NEXT Program and Chemical Biology Consortium (CBC)
The histone demethylases, KDM5A and KDM5B catalyze the demethylation of lysine 4 on histone H3 (H3K4me3/2). They
are overexpressed in a variety of cancers and have been implicated in cancer cell growth, metastasis, drug resistance, and tumor growth. KDM5A is amplified and overexpressed in breast and gastric cancer; and is translocated in leukemia. While KDM5B is highly expressed in human mammary tumors and breast cancer cell lines, but not in normal adult breast tissue. Moreover, knockdown of KDM5B leads to upregulation of tumor suppressor genes, including BRCA1. The goal of this project is to employ qHTS to identify selective small molecule inhibitors of KDM5A/B demethylase activity to better understand the role of KDM5 in cancer and to develop novel therapies.
We employed an FDH-coupled assay previously reported by Sakurai et al. to monitor in vitro KDM5 demethylase activity. Compounds showing dose response inhibition are re-acquired, validated, and tested for non-specific interference with the formaldehyde dehydrogenase (FDH) counterscreen. True inhibitors are validated using an AlphaLisa secondary screen, which employs an H3K4(me2-1)-specific antibody to monitor demethylation of a biotin-tagged H3K4(me3) peptide substrate. Inhibitors are profiled against KDM4A and KDM6A AlphaLisa counterscreens to determine level of demethylase specificity; and against the TruHits counterscreen to eliminate non-specific inhibitory activity on the AlphaLISA detection method. Selective inhibitors identified from the primary and secondary screening are tested in cells using immunofluorescence to monitor global H3K4 tri-methylation as a measure of KDM5A/B inhibition. This assay is run against the NCGC Lopac collection of about 1,200 compounds to evaluate its amenability to quantitative High Throughput Screening (qHTS) platform.
Early Translation Branch (ETB)
National Center for Advancing Translational Sciences (NCATS), Rockville, MD
National Institute of Health (NIH), Bethesda, Maryland
[1] Sakurai, M et al. A miniaturized screen for inhibitors of Jumonji histone demethylases. Mol Biosyst. 2010 Feb;6(2):357-64. doi: 10.1039/b912993f. Epub 2009 Oct 8.
1536-well Black, solid bottom, medium binding assay plate is purchased from Greiner Bio-one. The enzymes (KDM5B) and substrate (H3K4me3/2) are provided by the principal investigators. The buffer for this assay is composed of 50mM HEPES at pH 7.5 with 0.01% Tween-20.
FDH coupled qHTS protocol:
Three microliter enzyme mix (buffer + 200nM KDM5BDeltaAP final concentration) is dispensed into the assay plate using the BioRAPTR Flying Reagent Dispenser (FRD; Beckton-Dickenson). Compound (at various final concentration) and control solution is pin transferred to the assay plate using the Kalypsys 1536-pin tool apparatus. The assay plate is incubated for 10 min at room temperature followed by addition of 1uL substrate mix (buffer + 100uM ascorbic acid, 50uM ferrous ammonium sulfate, 12.5uM H3K4Me3, 25uM a-ketoglutarate, 0.25 mM NAD+, 0.25 U/mL formaldehyde dehydrogenase using the FRD yielding a total reaction volume of 4 uL. Initial fluorescence (Read1) is detected using the PerkinElmer ViewLux plate reader equipped with 340 nm excitation and 450 nm emission filters. The final fluorescence (Read2) signal is obtained after 30 min of room temperature incubation. Delta RFU is calculated (Read2 - Read1) and is used to generated dose response curves
With `O=C(O)c1cccnc1Nc1cccc(C(F)(F)F)c1` the outcome was “inactive”.
For `CC1(C)C(=O)N(CCN2CCC(C(=O)c3ccc(F)cc3)CC2)c2ccccc21`, the outcome was “inactive”.
`C[C@@H](N)C1CCC(C(=O)Nc2ccncc2)CC1` (stereo partly specified) was tested, and the outcome was “inactive”.
In the case of `NCCCCNCCCN`, the outcome is reported as “inactive”.
`Nc1nc(N)c(N=O)c(OCC2CCCCC2)n1` was tested, and the outcome was “inactive”.
With `COc1ccc2cc([C@H](C)C(=O)O)ccc2c1` the outcome was “inactive”.
For `Cc1cccc(C#Cc2ccccc2)n1`, the outcome was “inactive”.
For `OC(CN1CCN(c2cccc(Cl)c2)CC1)C(c1ccccc1)c1ccccc1` (stereo unspecified), the outcome was “inactive”.
With `Cc1cc(O)c2c(c1)C(=O)c1cc(O)cc(O)c1C2=O` the outcome was “inactive”.
With `O=C(c1ccccc1)c1ccc2n1CCC2C(=O)O` (stereo unspecified) the outcome was “inactive”.
In the case of `COc1ccccc1N1CCN(CCN(C(=O)C2CCCCC2)c2ccccn2)CC1`, the outcome is reported as “inactive”.
With `O=Nc1c(-c2c(O)[nH]c3cc(Br)ccc23)[nH]c2ccccc12` the outcome was “inactive”.
For `Nc1nc(OCc2ccccc2)c2[nH]cnc2n1`, the outcome was “inactive”.
For `CN(C)CCCC1(c2ccc(F)cc2)OCc2cc(C#N)ccc21` (stereo unspecified), the outcome was “inactive”.
With `CC(=O)N1CCN(c2ccc(OC[C@H]3CO[C@](Cn4ccnc4)(c4ccc(Cl)cc4Cl)O3)cc2)CC1` the outcome was “inactive”.
`CC(=O)O[C@H]1C(=O)[C@@]2(C)C([C@H](OC(=O)c3ccccc3)[C@]3(O)C[C@H](OC(=O)[C@H](O)[C@@H](NC(=O)c4ccccc4)c4ccccc4)C(C)=C1C3(C)C)[C@]1(OC(C)=O)CO[C@@H]1C[C@@H]2O` (stereo partly specified) was tested, and the outcome was “inactive”.
With `Nc1ccn([C@@H]2O[C@H](CO)[C@@H](O)C2O)c(=O)n1` (stereo partly specified) the outcome was “inactive”.
In the case of `CC1(C)NC(=O)N(c2ccc([N+](=O)[O-])c(C(F)(F)F)c2)C1=O`, the outcome is reported as “inactive”.
With `CC(C)c1ccc2c(c1)c(SC(C)(C)C)c(CC(C)(C)C(=O)O)n2Cc1ccc(Cl)cc1` the outcome was “inactive”.
`O=C1c2ccccc2-c2n[nH]c3cccc1c23` was tested, and the outcome was “inactive”.
`Cc1c(OCC(F)(F)F)ccnc1CS(=O)c1nc2ccccc2[nH]1` (stereo unspecified) was tested, and the outcome was “inactive”.

From PubChem BioAssay (NCATS)
